The source made the active and inactive calls. Unless noted, no rule for the calls is given here.
Legend:
[1] = HepG2 liver cancer cell viability effects, profiling panel, resazurin fluorescence, 24 h, PK04 Diversity Set (AID 1172); settings: higher = more signal; also: test concentration not given here
[2] = basal S. cerevisiae growth modulation, no modifier, primary screen, OD600, strain BY4716, 24 h, basal condition (AID 1173); settings: OD600, 24 h, higher = more signal, called active from +8 up or from −8 down
[3] = MM1S myeloma cell viability, profiling panel, resazurin fluorescence, basal, 24 h, PK04 Diversity Set (AID 1174); settings: higher = more signal, called active from +8 up or from −8 down;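 also: MM1S multiple myeloma cell line; test concentration not given here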
[4] = target: Dihydroorotate dehydrogenase (quinone), mitochondrial (Plasmodium falciparum (isolate 3D7)) (UniProt Q08210); assay: PfDHODH enzyme inhibitors, primary screen, biochemical, C-terminal His tag, absorbance 600 nm (AID 1175); settings: DCIP absorbance 600 nm, higher = more signal, called active from +8 up or from −8 down;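 also: recombinant parasite enzyme with a five histidine tag at its C terminus; test concentration not given here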
[5] = P. aeruginosa biofilm formation inhibitors, primary screen, strain PAO1, LB-PBS medium, absorbance 600 nm (AID 1176); also: test concentration not given here; settings: P. aeruginosa PAO1 growth/biofilm, A600, 12 h; higher = more signal
[6] = S. cerevisiae RM11-1a growth modifiers, primary screen, strain RM11-1a, OD600, basal, 24 h (AID 1177); settings: OD600, 24 h, higher = more signal, called active from +8 up or from −8 down;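 also: cultures grown under basal conditions with no added stressor; test concentration not given here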
[7] = E. coli acrAB mutant growth effects, primary screen, E. coli filamentation inducers, strain DRC39, OD650, 24 h (AID 1178); settings: higher = more signal, called active from +8 up or from −8 down;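 also: growth measured as culture turbidity by optical density at 650 nm; test concentration not given here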
[8] = E. coli acrAB mutant growth effects, primary screen, E. coli filamentation inducers, strain DRC39, OD650, 48 h (AID 1179);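 also: screen aims at cell division blockers that make cells filament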; settings: E. coli DRC39 delta-acrAB growth, higher = more signal, called active from +8 up or from −8 down
[9] = RPMI8226 myeloma cell viability, profiling panel, resazurin fluorescence, basal, 24 h, PK04 Diversity Set (AID 1180); settings: higher = more signal;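 also: RPMI8826 multiple myeloma cell line at 5000 cells per well; test concentration not given here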
[10] = target: E3 ubiquitin-protein ligase XIAP (Homo sapiens) (UniProt P98170); assay: XIAP binders, primary screen, biophysical, small-molecule microarray, fluorescence 635 nm (AID 1181); settings: small-molecule microarray binding, higher = more signal;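 also: score merges 667 nm emission and signal to noise over triplicate slides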
Sequence of E3 ubiquitin-protein ligase XIAP (Homo sapiens) (P98170 whole entry, looked up): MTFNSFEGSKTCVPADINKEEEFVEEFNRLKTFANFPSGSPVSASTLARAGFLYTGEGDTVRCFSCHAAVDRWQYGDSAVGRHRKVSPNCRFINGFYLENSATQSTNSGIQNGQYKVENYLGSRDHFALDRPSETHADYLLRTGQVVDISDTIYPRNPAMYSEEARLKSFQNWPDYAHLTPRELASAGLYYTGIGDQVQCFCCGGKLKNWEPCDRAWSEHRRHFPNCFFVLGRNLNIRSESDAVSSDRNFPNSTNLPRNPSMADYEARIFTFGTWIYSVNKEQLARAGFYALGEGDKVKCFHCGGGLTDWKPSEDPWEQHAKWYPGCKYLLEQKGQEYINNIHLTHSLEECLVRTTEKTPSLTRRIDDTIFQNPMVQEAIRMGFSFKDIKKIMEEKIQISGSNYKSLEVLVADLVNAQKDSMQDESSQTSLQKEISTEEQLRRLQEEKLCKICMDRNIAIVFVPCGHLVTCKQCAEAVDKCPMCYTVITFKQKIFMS

Sequence of Dihydroorotate dehydrogenase (quinone), mitochondrial (Plasmodium falciparum (isolate 3D7)) (Q08210 whole entry, looked up): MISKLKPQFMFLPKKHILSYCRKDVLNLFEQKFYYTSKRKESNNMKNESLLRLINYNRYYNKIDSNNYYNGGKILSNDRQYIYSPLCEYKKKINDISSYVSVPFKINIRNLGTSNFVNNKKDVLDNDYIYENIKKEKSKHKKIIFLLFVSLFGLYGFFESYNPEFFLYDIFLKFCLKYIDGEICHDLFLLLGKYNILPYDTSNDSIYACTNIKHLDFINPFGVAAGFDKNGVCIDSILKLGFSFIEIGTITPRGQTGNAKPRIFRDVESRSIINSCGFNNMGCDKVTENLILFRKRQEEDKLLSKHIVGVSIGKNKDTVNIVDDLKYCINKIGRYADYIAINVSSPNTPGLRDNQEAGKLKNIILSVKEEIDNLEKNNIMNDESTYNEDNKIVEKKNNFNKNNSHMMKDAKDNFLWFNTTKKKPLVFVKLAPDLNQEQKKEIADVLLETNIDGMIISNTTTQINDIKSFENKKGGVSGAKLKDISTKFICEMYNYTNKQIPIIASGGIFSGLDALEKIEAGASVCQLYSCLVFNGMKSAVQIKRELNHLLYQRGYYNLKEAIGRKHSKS

Structure (SMILES)	z-score [1]	z-score [2]	z-score [3]	composite z-score [4]	z-score [5]	z-score [6]	z-score [7]	z-score [8]	z-score [9]	composite z-score [10]
Cc1ccc(S[C@]2(C(=O)NCC(F)(F)F)CC(=O)N(Cc3ccccc3Cl)[C@@H]2c2ccc(CO)cc2I)cc1	0.305	-3.36 (inactive)	-3.29 (inactive)	-0.148 (inactive)	0.0214 (inactive)	-0.54 (inactive)	0.357 (inactive)	0.465 (inactive)	-2.02	0.0256
O=C(NN=C1C[C@@H](O)[C@@H](O)[C@@H]2[C@@H]3C(=O)N(c4cccc(Oc5ccccc5)c4)C(=O)[C@@H]3CC[C@H]12)OCc1ccccc1	0.615	-0.841 (inactive)	-0.0525 (inactive)	0.294 (inactive)	-0.708 (inactive)	-0.474 (inactive)	0.578 (inactive)	0.514 (inactive)	0.49	-0.141
CO[C@H]1COC(=O)CC=C[C@H](C)[C@@H](NS(=O)(=O)c2ccc(C)cc2)COC(=O)CC=C[C@@H]1C	0.55	-1.66 (inactive)	-0.31 (inactive)	-2.98 (inactive)	-0.573 (inactive)	-4.14 (inactive)	-0.721 (inactive)	-1.03 (inactive)	-0.203	-0.255
Cc1ccc(F)cc1S(=O)(=O)N[C@@H]1CCN(Cc2ccc(CC(C)C)cc2)C1	-0.367	-17.2 (active)	-0.653 (inactive)	-0.687 (inactive)	0.294 (inactive)	-14.5 (active)	-20.3 (active)	-17.4 (active)	-1.89	-0.106
C#CCCCON=C1C[C@@H](O)[C@@H](O)[C@@H]2[C@@H]3C(=O)N(Cc4ccccc4)C(=O)[C@@H]3CC[C@H]12	1.02	-1.43 (inactive)	0.582 (inactive)	-0.794 (inactive)	0.495 (inactive)	-1.59 (inactive)	-0.039 (inactive)	-0.923 (inactive)	0.781	-0.256
CC(C)(C)N1C(=O)[C@H]2[C@H]3[C@H](O)[C@H](O)CC(=NOCc4ccccc4)[C@@H]3CC[C@H]2C1=O	-1.74	-0.245 (inactive)	-0.637 (inactive)	-1.36 (inactive)	0.246 (inactive)	-2.23 (inactive)	-0.474 (inactive)	-0.0278 (inactive)	-1.34	-0.0735
O=C1[C@H]2[C@H]3[C@H](O)[C@H](O)CC(=NOCc4ccccc4)[C@H]3CC[C@H]2C(=O)N1c1cccc(Oc2ccccc2)c1	1.44	-0.47 (inactive)	0.968 (inactive)	-0.278 (inactive)	-0.131 (inactive)	-0.0244 (inactive)	0.416 (inactive)	-0.482 (inactive)	0.564	-0.193
CC(C)(C)OC(=O)CC[C@]1(C(N)=O)COC(c2ccc(OCCCO)cc2)=N1	-0.722	0.0462 (inactive)	-1.43 (inactive)	0.0996 (inactive)	0.134 (inactive)	-0.788 (inactive)	-0.34 (inactive)	0.381 (inactive)	-0.751	0.276
CC(=O)OC[C@H]1O[C@H](CCON=C(C)CCC(=O)OC[C@H]2O[C@H](C#Cc3ccccc3)C=C[C@@H]2Oc2ccc(C)cc2)C=C[C@@H]1OC(C)=O	-0.508	0.511 (inactive)	-0.795 (inactive)	-0.84 (inactive)	0.405 (inactive)	0.661 (inactive)	0.674 (inactive)	0.59 (inactive)	-0.31	-0.241
CCCCCCc1nc(CCCc2cc3c(c(CCCCCC)n2)[Si](C(C)C)(C(C)C)O[C@H]3c2ccccc2)cc2c1[Si](C(C)C)(C(C)C)O[C@H]2c1ccccc1	0.0054	1.33 (inactive)	-0.582 (inactive)	-0.347 (inactive)	0.0793 (inactive)	-0.879 (inactive)	-0.631 (inactive)	-0.981 (inactive)	-0.465	-0.117
CC(C)NC(=O)[C@@]1(c2ccc([N+](=O)[O-])cc2)CC(=O)N(CC23CC4CC(CC(C4)C2)C3)[C@@H]1c1ccc(CO)cc1I	-3.37	-0.722 (inactive)	-4.2 (inactive)	-0.304 (inactive)	0.761 (inactive)	0.835 (inactive)	-0.398 (inactive)	-0.226 (inactive)	-4.86	0.0178
CC(C)(C)OC(=O)CC[C@]1(C(=O)NCc2ccccc2)N=C(c2ccc(OCCCO)cc2)O[C@H]1c1ccccc1	0.461	0.69 (inactive)	-0.768 (inactive)	0.218 (inactive)	0.469 (inactive)	0.543 (inactive)	0.732 (inactive)	0.03 (inactive)	-0.135	-0.16
C=CC[C@@H]1C=C[C@H](ON=C(C)CCN2CCc3nc(CC)c(CC)cc3C2)[C@@H](CO)O1	-0.127	-0.392 (inactive)	-0.439 (inactive)	-1.29 (inactive)	-0.0417 (inactive)	0.189 (inactive)	0.0116 (inactive)	0.138 (inactive)	-0.639	0.0178
COC(=O)[C@@]1(Cc2ccc(OC)cc2)[C@H]2c3cc(C(=O)N4CCCC4)n(Cc4cc(F)c(F)c(F)c4)c3C[C@H]2CN1C(=O)c1ccccc1	0.0559	1.35 (inactive)	-2.23 (inactive)	0.13 (inactive)	1.03 (inactive)	0.0628 (inactive)	-0.824 (inactive)	-0.254 (inactive)	-3.1	0.25
COC(=O)CC=C[C@H](C)[C@@H](OCc1ccccc1Br)C(C)C	-0.285	-0.553 (inactive)	-2.19 (inactive)	-0.216 (inactive)	0.274 (inactive)	-0.158 (inactive)	0.824 (inactive)	0.661 (inactive)	-1.89	0.157
CC(C)N1CC=CC23O[C@@H]4C=CCCOC(=O)C4[C@H]2C(=O)N(CCCCCCO)[C@@H]3C1=O (stereo not given in full)	0.973	0.948 (inactive)	0.98 (inactive)	-0.0439 (inactive)	0.109 (inactive)	0.638 (inactive)	0.66 (inactive)	0.541 (inactive)	0.937	0.694
O=C1NC(=O)C2C1C=CC(C(O)Cc1ccccc1)N2Nc1ccccn1 (stereo not given)	-0.507	0.424 (inactive)	-0.164 (inactive)	0.195 (inactive)	-0.118 (inactive)	-0.979 (inactive)	0.374 (inactive)	1.42 (inactive)	-0.448	-0.136
COCCOC(=O)N1C(=O)[C@@]2(c3cc(C#Cc4ccc(OC)cc4)ccc31)[C@H](c1ccc(O)cc1)N1[C@H](c3ccccc3)[C@H](c3ccccc3)OC(=O)[C@H]1[C@@H]2C(N)=O	-0.422	-0.306 (inactive)	-1.02 (inactive)	-0.0395 (inactive)	0.898 (inactive)	0.0054 (inactive)	0.761 (inactive)	0.0669 (inactive)	-2.3	-0.0559
O=C1C[C@@H](O)[C@@H](O)[C@@H]2[C@@H]3C(=O)N(Cc4ccc5c(c4)OCO5)C(=O)[C@@H]3CC[C@@H]12	0.227	0.189 (inactive)	-0.0728 (inactive)	0.745 (inactive)	-0.131 (inactive)	0.258 (inactive)	0.0081 (inactive)	0.0272 (inactive)	-0.707	0.0908
CCCNC(=O)[C@@H]1c2ccccc2C(=O)N(Cc2ccccc2Cl)[C@H]1c1ccc(CO)cc1	1.44	-0.768 (inactive)	0.496 (inactive)	-0.227 (inactive)	-0.217 (inactive)	0.251 (inactive)	0.812 (inactive)	0.829 (inactive)	1.45	-0.078
O=C1[C@H]2[C@H]3[C@H](O)[C@H](O)CC(=NO[C@@H]4O[C@H](CO)[C@@H](O)[C@H](O)[C@H]4O)[C@@H]3CC[C@H]2C(=O)N1Cc1ccc2c(c1)OCO2	-0.191	-0.387 (inactive)	0.0622 (inactive)	0.0922 (inactive)	-0.389 (inactive)	-0.558 (inactive)	-0.494 (inactive)	-0.136 (inactive)	0.36	-0.0552
C#C[C@@H](CC)O[Si](C#Cc1ccc(Oc2ccccc2)cc1)(C(C)C)C(C)C	-0.543	-0.87 (inactive)	-0.613 (inactive)	-0.661 (inactive)	0.833 (inactive)	0.898 (inactive)	-0.568 (inactive)	-0.416 (inactive)	-1.1	-0.0562
CCOC(=O)C[C@H]1[C@H](OC(=O)c2cc3ccccc3oc2=O)[C@@H](NC(=O)c2ccc3ccccc3n2)c2cc(OCCCO)ccc2N1C(=O)c1ccccc1	-0.983	-2.08 (inactive)	-0.668 (inactive)	-1.97 (inactive)	-0.754 (inactive)	-0.0333 (inactive)	-0.341 (inactive)	-0.753 (inactive)	-0.599	0.217

From PubChem BioAssay
